What was measured:
Test in all cases: DAPPL (digital affinity profiling via proximity ligation, sequencing); 10 mM Tris-HCl pH 7.5, 50 mM NaCl, 1 mM DTT, 4% glycerol, room temperature, 30 min; GST-TFs on glutathione beads, 16-mer random dsDNA library, 0.1% formaldehyde crosslink after washing; high values mean tight binding
[1] = biological target: T1, FLI1 (Homo sapiens, UniProt Q01543 1-452); settings: protein: recombinant; tags: N-terminal GST; dsDNA, one strand shown
T1 sequence: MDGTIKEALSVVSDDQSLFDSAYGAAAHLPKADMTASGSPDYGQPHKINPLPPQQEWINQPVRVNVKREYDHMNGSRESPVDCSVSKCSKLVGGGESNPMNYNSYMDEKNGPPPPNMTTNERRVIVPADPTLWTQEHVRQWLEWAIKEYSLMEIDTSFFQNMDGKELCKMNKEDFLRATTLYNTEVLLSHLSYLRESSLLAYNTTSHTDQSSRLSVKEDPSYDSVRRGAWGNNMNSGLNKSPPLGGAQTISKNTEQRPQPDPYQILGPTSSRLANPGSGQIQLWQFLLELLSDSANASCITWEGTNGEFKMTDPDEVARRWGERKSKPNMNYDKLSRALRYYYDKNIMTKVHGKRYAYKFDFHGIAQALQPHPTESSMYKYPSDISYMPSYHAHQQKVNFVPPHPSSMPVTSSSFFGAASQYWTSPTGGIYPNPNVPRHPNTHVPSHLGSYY
How it was run: (§1)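 Yeast served to express human transcription factors as GST fusions, which were then captured on glutathione beads and labelled with DNA barcodes. Pooled with a tag-only sample, they were incubated with 200 nmole of a 16-mer random double-stranded DNA library for 30 min at room temperature in Tris/NaCl/DTT/glycerol buffer, washed, crosslinked with 0.1% formaldehyde, ligated by proximity, amplified by PCR and sequenced. Dividing each hexamer's read frequency for a factor by its frequency for the tag-only sample gives the binding signal.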

[2] = biological target: T2, ELK1 (Homo sapiens, UniProt P19419 1-428); settings: protein: recombinant; tags: N-terminal GST; dsDNA, one strand shown
T2 sequence: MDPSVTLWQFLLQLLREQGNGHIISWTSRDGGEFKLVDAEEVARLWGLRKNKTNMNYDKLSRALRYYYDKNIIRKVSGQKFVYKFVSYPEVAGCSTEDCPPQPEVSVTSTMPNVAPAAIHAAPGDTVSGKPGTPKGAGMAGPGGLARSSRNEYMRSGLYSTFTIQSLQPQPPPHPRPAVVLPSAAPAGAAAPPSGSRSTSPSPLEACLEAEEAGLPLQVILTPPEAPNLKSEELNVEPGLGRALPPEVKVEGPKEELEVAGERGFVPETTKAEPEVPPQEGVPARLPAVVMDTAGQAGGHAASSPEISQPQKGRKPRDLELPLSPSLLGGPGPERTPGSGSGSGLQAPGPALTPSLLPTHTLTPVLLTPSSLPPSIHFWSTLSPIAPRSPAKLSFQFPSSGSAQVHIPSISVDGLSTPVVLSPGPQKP
How it was run: as §1

[3] = biological target: T3, GABPA (Homo sapiens, UniProt Q06546 1-454); settings: protein: recombinant; tags: N-terminal GST; dsDNA, one strand shown
T3 sequence: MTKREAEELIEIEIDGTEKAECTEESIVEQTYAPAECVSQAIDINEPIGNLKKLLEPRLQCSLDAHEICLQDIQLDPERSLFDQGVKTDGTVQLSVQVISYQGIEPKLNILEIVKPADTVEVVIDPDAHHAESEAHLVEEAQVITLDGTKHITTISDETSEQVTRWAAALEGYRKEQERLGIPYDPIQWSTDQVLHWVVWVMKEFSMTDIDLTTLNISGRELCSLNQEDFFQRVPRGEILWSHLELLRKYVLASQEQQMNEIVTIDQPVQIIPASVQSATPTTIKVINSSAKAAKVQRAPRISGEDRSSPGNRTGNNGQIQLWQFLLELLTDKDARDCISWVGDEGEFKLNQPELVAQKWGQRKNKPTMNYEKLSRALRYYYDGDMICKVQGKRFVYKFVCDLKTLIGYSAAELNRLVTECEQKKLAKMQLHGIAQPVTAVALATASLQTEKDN
How it was run: as §1

[4] = biological target: ELF1 (Homo sapiens, UniProt P32519 1-619); settings: protein: recombinant; tags: N-terminal GST; dsDNA, one strand shown
Sequence of ELF1 (P32519 whole entry): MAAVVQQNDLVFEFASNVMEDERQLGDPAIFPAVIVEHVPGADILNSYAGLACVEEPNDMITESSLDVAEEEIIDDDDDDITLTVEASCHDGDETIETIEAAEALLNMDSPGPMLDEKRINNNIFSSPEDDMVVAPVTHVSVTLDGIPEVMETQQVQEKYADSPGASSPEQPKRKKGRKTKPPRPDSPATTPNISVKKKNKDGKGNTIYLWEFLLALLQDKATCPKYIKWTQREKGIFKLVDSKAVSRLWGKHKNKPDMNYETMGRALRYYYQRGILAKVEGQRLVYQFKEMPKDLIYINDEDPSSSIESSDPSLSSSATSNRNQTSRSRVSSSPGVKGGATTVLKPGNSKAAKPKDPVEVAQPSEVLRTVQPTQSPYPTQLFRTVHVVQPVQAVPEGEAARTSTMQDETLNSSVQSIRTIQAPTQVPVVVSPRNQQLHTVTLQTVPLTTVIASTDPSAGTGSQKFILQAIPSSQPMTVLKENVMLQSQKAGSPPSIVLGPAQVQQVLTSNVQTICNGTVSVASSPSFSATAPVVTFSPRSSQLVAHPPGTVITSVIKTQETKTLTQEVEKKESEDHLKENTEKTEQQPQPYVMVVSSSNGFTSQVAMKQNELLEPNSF
How it was run: as §1

[5] = biological target: T4, EHF (Homo sapiens, UniProt Q9NZC4 1-300); settings: protein: recombinant; tags: N-terminal GST; dsDNA, one strand shown
T4 sequence: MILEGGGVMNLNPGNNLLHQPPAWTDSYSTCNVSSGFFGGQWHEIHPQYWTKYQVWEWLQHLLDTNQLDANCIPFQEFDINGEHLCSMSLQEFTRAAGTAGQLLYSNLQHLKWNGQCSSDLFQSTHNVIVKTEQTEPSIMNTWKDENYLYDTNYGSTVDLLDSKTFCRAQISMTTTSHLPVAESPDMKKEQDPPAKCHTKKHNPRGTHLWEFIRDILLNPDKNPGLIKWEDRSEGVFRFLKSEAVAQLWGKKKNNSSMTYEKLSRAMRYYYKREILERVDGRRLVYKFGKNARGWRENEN
How it was run: as §1

[6] = biological target: T5, ELK3 (Homo sapiens, UniProt P41970 1-407); settings: protein: recombinant; tags: N-terminal GST; dsDNA, one strand shown
T5 sequence: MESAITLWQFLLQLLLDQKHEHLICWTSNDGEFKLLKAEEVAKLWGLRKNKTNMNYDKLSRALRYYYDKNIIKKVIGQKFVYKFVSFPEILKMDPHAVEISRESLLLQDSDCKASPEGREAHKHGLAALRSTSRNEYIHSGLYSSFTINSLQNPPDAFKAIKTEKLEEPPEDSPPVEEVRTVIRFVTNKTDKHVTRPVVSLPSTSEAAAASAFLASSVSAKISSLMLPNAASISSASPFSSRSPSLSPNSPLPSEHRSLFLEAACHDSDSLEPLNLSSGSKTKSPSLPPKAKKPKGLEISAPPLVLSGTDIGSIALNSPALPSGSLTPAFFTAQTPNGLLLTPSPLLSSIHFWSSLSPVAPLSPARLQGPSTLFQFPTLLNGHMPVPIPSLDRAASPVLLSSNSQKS
How it was run: as §1

[7] = biological target: ETV5 (Homo sapiens, UniProt P41161 1-510); settings: protein: recombinant; tags: N-terminal GST; dsDNA, one strand shown
Sequence of ETV5 (P41161 whole entry): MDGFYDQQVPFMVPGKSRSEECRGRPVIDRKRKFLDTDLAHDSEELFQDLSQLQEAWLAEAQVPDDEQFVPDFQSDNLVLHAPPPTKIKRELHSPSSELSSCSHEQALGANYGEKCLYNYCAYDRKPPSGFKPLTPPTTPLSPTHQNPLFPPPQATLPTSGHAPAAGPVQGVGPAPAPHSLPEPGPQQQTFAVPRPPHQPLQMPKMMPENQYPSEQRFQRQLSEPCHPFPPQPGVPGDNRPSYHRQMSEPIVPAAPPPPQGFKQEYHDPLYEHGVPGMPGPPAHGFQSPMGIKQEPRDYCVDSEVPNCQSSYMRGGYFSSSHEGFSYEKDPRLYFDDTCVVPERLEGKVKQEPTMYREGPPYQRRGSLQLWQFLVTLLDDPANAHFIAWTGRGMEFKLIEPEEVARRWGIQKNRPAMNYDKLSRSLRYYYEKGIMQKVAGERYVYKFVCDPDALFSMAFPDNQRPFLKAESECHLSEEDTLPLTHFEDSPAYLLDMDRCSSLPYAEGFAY
How it was run: as §1

[8] = biological target: HSF1 (Homo sapiens, UniProt Q00613 1-529); settings: protein: recombinant; tags: N-terminal GST; chain copies: 3; dsDNA, one strand shown
Sequence of HSF1 (Q00613 whole entry): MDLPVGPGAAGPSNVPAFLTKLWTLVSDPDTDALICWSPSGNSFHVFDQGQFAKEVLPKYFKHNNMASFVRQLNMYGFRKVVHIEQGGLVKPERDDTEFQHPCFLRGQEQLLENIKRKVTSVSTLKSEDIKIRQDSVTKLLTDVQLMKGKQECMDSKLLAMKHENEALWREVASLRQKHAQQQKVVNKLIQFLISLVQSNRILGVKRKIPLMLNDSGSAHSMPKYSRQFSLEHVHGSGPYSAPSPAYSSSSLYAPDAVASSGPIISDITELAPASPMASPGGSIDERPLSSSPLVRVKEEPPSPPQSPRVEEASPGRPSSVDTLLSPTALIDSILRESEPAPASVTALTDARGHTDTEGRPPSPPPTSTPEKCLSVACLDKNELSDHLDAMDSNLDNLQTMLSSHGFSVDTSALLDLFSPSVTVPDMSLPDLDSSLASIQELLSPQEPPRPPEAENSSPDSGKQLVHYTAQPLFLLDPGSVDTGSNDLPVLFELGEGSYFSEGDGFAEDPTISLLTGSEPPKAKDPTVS
How it was run: as §1

[9] = biological target: T6, SPIC (Homo sapiens, UniProt Q8N5J4 1-248); settings: protein: recombinant; tags: N-terminal GST; dsDNA, one strand shown
T6 sequence: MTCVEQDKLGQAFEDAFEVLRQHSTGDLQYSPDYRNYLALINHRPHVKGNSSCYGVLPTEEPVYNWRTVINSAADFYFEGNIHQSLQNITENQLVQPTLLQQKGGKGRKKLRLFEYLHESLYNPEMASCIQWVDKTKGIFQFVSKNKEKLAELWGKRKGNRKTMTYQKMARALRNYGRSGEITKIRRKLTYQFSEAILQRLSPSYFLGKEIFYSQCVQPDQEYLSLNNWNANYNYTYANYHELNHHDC
How it was run: as §1

[10] = biological target: ELF4 (Homo sapiens, UniProt Q99607 1-663); settings: protein: recombinant; tags: N-terminal GST; dsDNA, one strand shown
Sequence of ELF4 (Q99607 whole entry): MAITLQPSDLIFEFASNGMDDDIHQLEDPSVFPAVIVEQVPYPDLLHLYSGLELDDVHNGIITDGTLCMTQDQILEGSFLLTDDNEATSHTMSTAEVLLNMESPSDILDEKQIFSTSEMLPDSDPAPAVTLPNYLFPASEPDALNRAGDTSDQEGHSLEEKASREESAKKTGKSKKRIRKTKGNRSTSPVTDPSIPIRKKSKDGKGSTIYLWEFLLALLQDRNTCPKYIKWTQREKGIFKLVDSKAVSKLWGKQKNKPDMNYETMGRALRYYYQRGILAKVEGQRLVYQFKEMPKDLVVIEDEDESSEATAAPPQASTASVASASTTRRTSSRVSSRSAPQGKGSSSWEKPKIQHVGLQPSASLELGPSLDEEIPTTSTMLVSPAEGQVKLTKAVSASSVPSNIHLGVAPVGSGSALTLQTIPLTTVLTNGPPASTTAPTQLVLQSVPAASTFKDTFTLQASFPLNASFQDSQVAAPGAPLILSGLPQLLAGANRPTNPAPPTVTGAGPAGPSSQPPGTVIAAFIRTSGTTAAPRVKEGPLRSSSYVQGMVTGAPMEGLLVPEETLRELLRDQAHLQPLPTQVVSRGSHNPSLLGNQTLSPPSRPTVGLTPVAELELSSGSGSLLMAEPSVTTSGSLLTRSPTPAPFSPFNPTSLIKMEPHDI
How it was run: as §1

[11] = biological target: T7, ELK4 (Homo sapiens, UniProt P28324-2 1-405); settings: protein: recombinant; tags: N-terminal GST; dsDNA, one strand shown
T7 sequence: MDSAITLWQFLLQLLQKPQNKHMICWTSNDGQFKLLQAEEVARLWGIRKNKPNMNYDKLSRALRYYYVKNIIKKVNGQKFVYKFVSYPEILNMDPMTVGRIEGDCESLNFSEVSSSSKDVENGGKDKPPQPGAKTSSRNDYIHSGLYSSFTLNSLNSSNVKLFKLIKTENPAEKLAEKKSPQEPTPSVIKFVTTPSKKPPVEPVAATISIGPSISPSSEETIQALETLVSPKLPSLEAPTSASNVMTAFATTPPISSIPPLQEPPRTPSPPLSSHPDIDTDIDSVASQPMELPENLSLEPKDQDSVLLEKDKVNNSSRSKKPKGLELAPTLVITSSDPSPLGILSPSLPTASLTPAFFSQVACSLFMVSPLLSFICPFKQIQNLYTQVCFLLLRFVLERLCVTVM
How it was run: as §1

[12] = biological target: T8, ELF3 (Homo sapiens, UniProt P78545 1-371); settings: protein: recombinant; tags: N-terminal GST; dsDNA, one strand shown
T8 sequence: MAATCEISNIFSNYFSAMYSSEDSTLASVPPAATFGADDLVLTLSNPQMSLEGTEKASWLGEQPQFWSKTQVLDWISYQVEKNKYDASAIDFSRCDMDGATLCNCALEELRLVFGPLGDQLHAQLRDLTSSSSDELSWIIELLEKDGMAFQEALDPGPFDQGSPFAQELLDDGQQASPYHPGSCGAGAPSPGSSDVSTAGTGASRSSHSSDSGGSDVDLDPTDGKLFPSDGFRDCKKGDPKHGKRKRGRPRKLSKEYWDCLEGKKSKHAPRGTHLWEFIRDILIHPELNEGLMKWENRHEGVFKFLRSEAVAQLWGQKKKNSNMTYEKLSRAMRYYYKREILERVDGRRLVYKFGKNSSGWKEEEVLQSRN
How it was run: as §1

[13] = biological target: CRX (Homo sapiens, UniProt O43186 1-299); settings: protein: recombinant; tags: N-terminal GST; dsDNA, one strand shown
Sequence of CRX (O43186 whole entry): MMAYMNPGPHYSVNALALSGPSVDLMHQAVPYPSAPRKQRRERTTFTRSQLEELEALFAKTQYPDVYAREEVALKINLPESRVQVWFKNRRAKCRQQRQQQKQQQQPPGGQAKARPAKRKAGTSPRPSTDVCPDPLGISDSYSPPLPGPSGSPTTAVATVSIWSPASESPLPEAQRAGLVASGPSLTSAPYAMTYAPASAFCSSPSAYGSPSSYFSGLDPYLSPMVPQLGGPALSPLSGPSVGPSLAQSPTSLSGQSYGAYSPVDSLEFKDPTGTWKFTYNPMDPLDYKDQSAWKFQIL
How it was run: as §1

[14] = biological target: ETV1 (Homo sapiens, UniProt P50549 1-477); settings: protein: recombinant; tags: N-terminal GST; dsDNA, one strand shown
Sequence of ETV1 (P50549 whole entry): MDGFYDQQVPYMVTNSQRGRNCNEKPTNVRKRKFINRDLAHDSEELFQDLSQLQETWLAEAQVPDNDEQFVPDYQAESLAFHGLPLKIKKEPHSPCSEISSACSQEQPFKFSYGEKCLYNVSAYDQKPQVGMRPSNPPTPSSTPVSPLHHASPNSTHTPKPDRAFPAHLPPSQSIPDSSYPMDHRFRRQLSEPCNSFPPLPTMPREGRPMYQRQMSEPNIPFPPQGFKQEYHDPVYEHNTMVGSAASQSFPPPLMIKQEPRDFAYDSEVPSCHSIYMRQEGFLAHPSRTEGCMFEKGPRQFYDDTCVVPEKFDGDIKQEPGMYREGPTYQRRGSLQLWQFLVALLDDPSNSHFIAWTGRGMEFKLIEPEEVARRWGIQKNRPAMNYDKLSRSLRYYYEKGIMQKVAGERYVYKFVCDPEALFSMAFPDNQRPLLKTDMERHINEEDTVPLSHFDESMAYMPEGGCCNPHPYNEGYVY
How it was run: as §1

[15] = biological target: T9, ERG (Homo sapiens, UniProt P11308 1-479); settings: protein: recombinant; tags: N-terminal GST; dsDNA, one strand shown
T9 sequence: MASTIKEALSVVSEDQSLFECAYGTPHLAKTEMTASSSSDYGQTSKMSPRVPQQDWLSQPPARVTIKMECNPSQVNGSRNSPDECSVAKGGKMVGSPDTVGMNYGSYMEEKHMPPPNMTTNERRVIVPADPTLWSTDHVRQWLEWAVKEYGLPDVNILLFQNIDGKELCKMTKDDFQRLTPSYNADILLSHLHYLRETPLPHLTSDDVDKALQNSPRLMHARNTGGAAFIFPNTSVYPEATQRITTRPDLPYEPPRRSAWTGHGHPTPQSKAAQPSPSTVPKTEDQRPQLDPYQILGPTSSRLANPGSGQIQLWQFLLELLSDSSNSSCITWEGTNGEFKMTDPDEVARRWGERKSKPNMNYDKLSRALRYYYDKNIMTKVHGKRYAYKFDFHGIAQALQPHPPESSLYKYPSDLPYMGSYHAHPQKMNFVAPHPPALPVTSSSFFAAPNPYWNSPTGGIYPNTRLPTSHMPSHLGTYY
How it was run: as §1

[16] = biological target: T10, ETV2 (Homo sapiens, UniProt O00321 1-342); settings: protein: recombinant; tags: N-terminal GST; dsDNA, one strand shown
T10 sequence: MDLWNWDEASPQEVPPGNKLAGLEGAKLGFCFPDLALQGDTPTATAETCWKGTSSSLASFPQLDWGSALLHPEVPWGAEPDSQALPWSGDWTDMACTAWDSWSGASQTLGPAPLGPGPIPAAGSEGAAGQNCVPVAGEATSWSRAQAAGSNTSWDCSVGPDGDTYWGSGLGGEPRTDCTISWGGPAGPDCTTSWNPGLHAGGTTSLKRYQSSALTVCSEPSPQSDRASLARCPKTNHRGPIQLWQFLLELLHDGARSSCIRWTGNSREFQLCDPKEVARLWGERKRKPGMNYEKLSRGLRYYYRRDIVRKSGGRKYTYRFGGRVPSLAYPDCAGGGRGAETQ
How it was run: as §1

Sequence	binding signal [1]	binding signal [2]	binding signal [3]	binding signal [4]	binding signal [5]	binding signal [6]	binding signal [7]	binding signal [8]	binding signal [9]	binding signal [10]	binding signal [11]	binding signal [12]	binding signal [13]	binding signal [14]	binding signal [15]	binding signal [16]
TAGCGA	1.1 fold enrichment (6-mer frequency, TF over GST control)	1.01 fold enrichment (6-mer frequency, TF over GST control)	1.18 fold enrichment (6-mer frequency, TF over GST control)	1.03 fold enrichment (6-mer frequency, TF over GST control)	1.03 fold enrichment (6-mer frequency, TF over GST control)	1.08 fold enrichment (6-mer frequency, TF over GST control)	1.08 fold enrichment (6-mer frequency, TF over GST control)	1.22 fold enrichment (6-mer frequency, TF over GST control)	1.08 fold enrichment (6-mer frequency, TF over GST control)	1.04 fold enrichment (6-mer frequency, TF over GST control)	1.05 fold enrichment (6-mer frequency, TF over GST control)	1.2 fold enrichment (6-mer frequency, TF over GST control)	1.24 fold enrichment (6-mer frequency, TF over GST control)	1.07 fold enrichment (6-mer frequency, TF over GST control)		
ATCGTT	1.08 fold enrichment (6-mer frequency, TF over GST control)		1.01 fold enrichment (6-mer frequency, TF over GST control)				1 fold enrichment (6-mer frequency, TF over GST control)	1.02 fold enrichment (6-mer frequency, TF over GST control)	1.03 fold enrichment (6-mer frequency, TF over GST control)	1.04 fold enrichment (6-mer frequency, TF over GST control)	1.12 fold enrichment (6-mer frequency, TF over GST control)	1.03 fold enrichment (6-mer frequency, TF over GST control)	1.14 fold enrichment (6-mer frequency, TF over GST control)	1.06 fold enrichment (6-mer frequency, TF over GST control)	1.02 fold enrichment (6-mer frequency, TF over GST control)	1.13 fold enrichment (6-mer frequency, TF over GST control)

Reference: paper PMC7862700, “An all-to-all approach to the identification of sequence-specific readers for epigenetic DNA modifications on cytosine”
